# Assay outcomes (PubChem)
# PINK1 expr mod: modulators of PINK1 expression; PINK1 immunofluorescence, high-content cytometry, 24 h; Potency, µM (doses to about 76.6 µM), for the others: at the highest dose activation (PINK1 increase), hits mostly activators; 410,000 tested, 0.2% active; AID 624263; active = well fitted activation curve with a large enough effect; inconclusive = small, poorly fitted or top-dose-only effect; cell line not stated here; note: potency is the fitted concentration of half-maximal effect; % of control where 0% means no effect; nearly all actives have a fitted effect of over 65% in size
#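 Measures PINK1 amount and localization on or inside mitochondria by immunofluorescence. Stable cells get compounds at 5 concentrations for 24 hours before fixation and staining; CCCP controls included.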
# B2AR arrestin: recruits beta-arrestin to the human beta2-adrenergic receptor; 330,000 tested, 0.02% active; beta-arrestin recruitment to beta2AR, cell-based reporter; AID 492947; P07550; Potency, µM (doses to about 46.1 µM), for the others: top-dose activation, most hits filed as activators;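 note: potency is the fitted concentration of half-maximal effect; 0% = DMSO controls and full agonism = EC100 isoproterenol or metaproterenol; nearly all actives have a fitted effect of over 65% in size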
# PKM2 activator: increases activity of human pyruvate kinase M2. P14618. purified PKM2, Kinase-Glo ATP luminescence, activation; response scale: 0% is enzyme alone, no compound. Potency, µM (series often up to 57.5 µM), for the others: at the highest dose activation, hits mostly activators. 260,000 tested, 0.34% active. AID 1631; note: potency is the fitted concentration of half-maximal effect; % is set by controls: 0 for no effect and ±100 for the full control effect; nearly all actives have a fitted effect of over 55% in size
# Target sequence (P14618 whole entry, looked up): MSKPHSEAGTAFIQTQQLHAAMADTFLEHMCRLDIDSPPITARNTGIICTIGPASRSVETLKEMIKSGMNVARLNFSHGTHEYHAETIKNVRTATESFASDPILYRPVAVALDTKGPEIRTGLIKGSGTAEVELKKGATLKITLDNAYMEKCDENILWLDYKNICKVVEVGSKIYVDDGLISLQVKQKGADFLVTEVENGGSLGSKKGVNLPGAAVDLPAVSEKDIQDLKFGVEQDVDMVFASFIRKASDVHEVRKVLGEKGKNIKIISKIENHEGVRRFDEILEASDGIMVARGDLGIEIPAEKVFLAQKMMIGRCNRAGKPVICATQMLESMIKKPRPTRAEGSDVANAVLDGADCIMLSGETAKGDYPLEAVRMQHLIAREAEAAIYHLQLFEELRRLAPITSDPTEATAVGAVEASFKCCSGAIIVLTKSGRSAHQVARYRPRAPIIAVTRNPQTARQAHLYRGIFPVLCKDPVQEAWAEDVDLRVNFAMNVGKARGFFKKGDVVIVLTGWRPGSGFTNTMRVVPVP
#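 Purified hPK-M2 (>95%) run at intermediate activity with 0.1 mM ADP and 0.5 mM PEP in 50 mM imidazole pH 7.2, KCl, MgCl2; 1 h room temperature. ATP formed read by Kinase-Glo luminescence; normalized to uninhibited and no-enzyme controls.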
# Epigenetic reg: epigenetic control regulation, reporter derepression. Potency, µM (doses to about 53.9 µM), for the others: at the top dose GFP activation, usual class: activators. AID 1865. murine LDR cells, GFP reporter derepression, 30 h. 280,000 tested, 0.2% active; note: potency is the fitted concentration of half-maximal effect; % of control where 0% means no effect; nearly all actives have a fitted effect of over 60% in size
#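 Murine LDR cells carrying a silenced, genomically integrated CMV-driven GFP reporter were exposed to compound for 30 hours at 37 C. After PBS washes, GFP-positive cells (20–120 um objects) were counted by laser-scanning microplate cytometry.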
# IL-2 act: activators of IL-2 | IL-2 activation reporter assay, cell-based qHTS; stimulated with anti-CD3/CD4/CD28 beads; in transgenic mouse T cells | activation, % (series mostly up to about 46 µM) | 360,000 tested, 0.065% active; in the data active = activation above about 50%; inconclusive = mostly about 30% to 49%; note: 0% is about no effect
#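 Unstimulated transgenic mouse T cells, 750 per well, received compound and, after 60 minutes, anti-CD3/anti-CD4 bead plus anti-CD28 stimulation. EGFP and DsRed were quantified after 18 hours.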
# Starred values were filed as active, the others as inactive; ? = inconclusive; / = no result given; [ ] = dose if it differs, or a comment. This is a sample that favours compounds with a hit; in the whole collection about 0.58% have one here. Unless noted, calls come from the whole dose curve; as a rule, active = well fitted curve in the direction sought with a large enough effect; inconclusive = small, poorly fitted or top-dose-only effect, or another doubt; inactive = no such curve, though single readings can be large; an effect the other way counts as inactive or inconclusive.
SMILES,PINK1 expr mod,B2AR arrestin,PKM2 activator,Epigenetic reg,IL-2 act
Cc1cc(C)cc(OC(C)C(=O)Nc2nonc2-c2ccc(Br)cc2)c1 (centres undefined),16µM*,/,/,-1%,/
O=[N+]([O-])c1ccc(N/N=C/c2c[nH]c3ccccc23)cc1,-1%,0%,-2%,14µM*,2
CC[n+]1ccc(/C=C/c2c[nH]c3ccccc23)cc1,25µM*,0%,-19%,/,211*
O=C(CCCc1cccs1)N1CCN(S(=O)(=O)c2ccccc2Br)CC1,-1%,0%,11µM*,1%,-2
Cc1cccnc1NCc1ccc(O)c2ncccc12,14µM*,?,13%,6.3µM*,-3
Oc1[nH]c2ccccc2c1N=Nc1ccccc1Cl,32µM*,/,/,/,?
CN(C)c1nc2cc(Cl)ccc2cc1CN(Cc1ccc2c(c1)OCO2)C(=O)c1ccoc1,3%,/,/,/,/
CCN(CC)c1ccc2c(Cl)c(Br)c(=O)oc2c1,-2%,0%,2%,11µM*,27
O=C(NCCN1CCOCC1)c1cnn(-c2nccc(-c3ccccc3F)n2)c1C1CC1,0%,/,/,/,/
CCOc1ccc(-c2csc(NC(=O)CSC3=NC(=O)CN3C(C)=O)n2)c2ccccc12,7%,3%,?,2%,1
CCCSc1nnc(NC(=O)Nc2ccc(F)cc2)s1,14µM*,0%,-2%,4%,2
Cc1occc1C(=O)N/N=C/C(Br)=C/c1ccccc1,2%,1%,-12%,22µM*,-1
O=C(CSc1nnc(-c2cccnc2)s1)Nc1ccccc1,?,-1%,14µM*,/,3
COc1ccc(Cl)cc1N1C(=O)[C@@H]2C[C@H]1CN2Cc1nc2ccccc2nc1C,1%,/,/,/,/
c1ccc(-c2n[nH]c(-c3ccccn3)n2)cc1,-1%,0%,-23%,22µM*,-2
O=C1CN(S(=O)(=O)c2ccccc2)CCN1S(=O)(=O)c1ccccc1,2%,-1%,4.5µM*,1%,-2
CS(=O)(=O)Nc1ccc(-c2ccc(/C=C3\SC(N)=NC3=O)o2)cc1,28%,0%,5%,/,-1
COc1ccc(NC(=O)c2cc3cc(OC)ccc3oc2=O)cc1,25µM*,/,/,/,6
Cc1nn(C)cc1CNc1nc(C)c(-c2ccn(CC3COc4ccccc4O3)n2)s1 (centres undefined),-1%,/,/,/,/
COc1ccc(N=C2S/C(=C\c3ccc(OCC(=O)O)cc3)C(=O)N2CCc2c[nH]c3ccccc23)cc1,-1%,0%,2.8µM*,1%[10.1 µM],-3
Cc1cccc(NC(=S)NCCc2ccccc2)c1C,2%,-1%,-3%,/,-1
O=C(CN1CCC(c2nc3ccccc3s2)CC1)N1CCCCC1,2%,0%,-1%,-4%,2
COC(=O)c1c(-c2ccccc2Cl)noc1/C=C/N(C)C,3%,0%,-4%,22µM*,0
CC(=O)CCc1oc2ccc(NC(C)=O)cc2c1-c1ccc(C)o1,5%,0%,10µM*,5%,2
O=C(Nc1nccs1)c1ccc(-c2ccc([N+](=O)[O-])cc2)o1,35µM*,0%,-2%,1%,1
SMILES,PINK1 expr mod,B2AR arrestin,PKM2 activator,Epigenetic reg,IL-2 act
CC(C)n1c(O)c(N=Nc2ccc(Cl)nn2)c2ccccc21,3%,-1%,8%,?,88*
Cc1cnc(SCc2ccccn2)nc1C1CCCN(C(=O)c2ccc3c(c2)OCCO3)C1 (centres undefined),0%,/,/,/,/
COc1cc(/C=C2\SC(=O)N(CCNC(=O)c3sc4cc(F)ccc4c3Cl)C2=O)cc(OC)c1OC,5%,0%,?,18µM*,0
Cc1ccc(S(=O)(=O)N2CCCN(S(=O)(=O)c3ccc4c(c3)OCCO4)CC2)cc1,0%,0%,0.35µM*,-2%,1
CC[N+]1=C(C)C(C)(C)c2cc(C)ccc21,22µM*,0%,-7%,?,-5
O=S(=O)(Nc1ccc(S(=O)(=O)Nc2nccs2)cc1)c1ccc(Br)cc1,0%,0%,18%,/,0
O=C(NCCc1nnc2n1CCN(CC1CC=CCC1)CC2)c1ccc(F)cc1 (centres undefined),-1%,/,/,/,/
Cc1cc(C)c(C(=O)NCc2nc(-c3cccc(NC(=O)C4CCCN(C)C4)c3)oc2C)[nH]1 (centres undefined),-1%,/,/,/,/
Cc1nn(-c2cc(N3CCCCC3)ccc2N)c(=O)c2ccccc12,2%[38.3 µM],0%,9%,-1%,2
Cc1ccc(C(=O)Nc2cnn(-c3ccc(C(=O)NCc4nc(-c5ccccc5)n[nH]4)cc3)c2)c(C)c1,0%,/,/,/,/
Cc1oc(-c2ccccc2NC(=O)c2ccsc2)nc1CN(C)Cc1ccc2c(c1)CCCN2C,2%,/,/,/,/
Cc1c(Cc2ccccc2)c(=O)n2c([nH]c3ccccc32)c1C#N,?,0%,3%,6%,-2
O=C(NCCc1ccccn1)c1cnn(-c2ncc3c(n2)-c2ccccc2CC3)c1C1CC1,-1%,/,/,/,/
COc1cc(NS(=O)(=O)c2ccc(C)cc2C)cc(OC)c1OC,8%,-1%,?,-2%,-1
Cc1nn(-c2ccc(F)cc2)c(C)c1CNC(=O)c1ccc(-n2cc(NC(=O)c3ccoc3)cn2)cc1,2%,/,/,/,/
O=C(NCc1nnc2n1CCN(Cc1cccc(Cl)c1)CC2)c1cccc(F)c1,3%,/,/,/,/
COc1cccc(CN2C(=O)NC(C)(C3CCN(Cc4ccc(C)o4)CC3)C2=O)c1OC (centres undefined),0%,/,/,/,/
COc1ccc(C(=O)/C=C/C(=O)N(CC(=O)NC2CCCCC2)CC2CCCO2)c(O)c1 (centres undefined),-2%,0%,7.9µM*,?,-1
CCN1CCCC1CNCc1cc2ccc(SC)cc2nc1-c1cc(OC)ccc1OC (centres undefined),0%,/,/,/,/
Cc1ccn2c(Nc3ccc4c(c3)OCO4)c(-c3ccccn3)nc2c1,40µM*,0%,-6%,1%,1
COc1ccc(OC)c(CN2CCOc3ccc(CN4CCC(O)(c5cccnc5)CC4)cc3C2)c1,-1%,/,/,/,/
O=C(CN1C(=O)c2ccccc2C1=O)NCC1Cc2cccc(-c3ncccn3)c2O1 (centres undefined),-1%,/,/,/,/
c1csc(CSc2nnc3sc4ccccc4n23)c1,-2%,0%,16µM*,2%,-5
COc1ccc(-n2c(CNC(=O)c3c(-c4ccccc4)noc3C)nnc2SC)cc1,0%,/,/,/,/
